The sequences below were run on PPARg DBDmut IVT, anti-PPARg (DBD mutation: PPARg1 K132A/R137A, NR concentration 270 nM) (assay: PBM binding z-score (relative to random genomic background probes); higher = stronger binding; sequences stand for … in GC…GCGATTGACAGCGTAGAATGAAGG).
Method in brief: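 Regression normalization was applied to scanned fluorescence from custom Agilent 4×180K protein-binding microarrays. Before scanning, arrays were incubated 1 h with ligand-free nuclear receptor dimers, and binding was detected with antibodies against each partner (one per run). Binding z-scores use the random background probes as reference.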
Sequence CCTTACGGGTCACTGACAGGTTATAACATTTGGA has a PBM binding z-score of 0.266. For ATATGTACGTTATCGGGTCATTCAGTTTGCGCAT, the PBM binding z-score was 1.76. With CCTTCTGGGCCAAGGTCATTGATCAGTCAAAGCA the PBM binding z-score was -0.969. TCTATTCGTTGAAGGGCAACCGACGAGTCCGTTT gave a PBM binding z-score of 0.28. In the case of CATAGTTGGTCAGGAGGTCACACACCGGATATGA, the PBM binding z-score was 0.996. In the case of CGTCCAAGGTCAGCAGGTCAGTGATAGCGACGTG, the PBM binding z-score was -0.161. AACTCTAGGTAACAAGTTCAGTGAAAGAGAGGAC was tested, and the PBM binding z-score was 0.445. CCTACTGGGCCATTCAGAGTTCATTGATCATATG showed a PBM binding z-score of 0.266. With CCTACTGGTCCAAAAAGGTCATTGATGCCGATAA the PBM binding z-score was 0.0096. AGAATGAGGTTAACATCAGGGAAACAGAATACAT showed a PBM binding z-score of 1.16. In the case of CCTACTGGGCCAAAGGTCATTAATTCCAATGCTC, the PBM binding z-score was 0.388. TAGCCTGGGTCAGATCGGGCCAGTATACGCTATA gave a PBM binding z-score of -0.762. Work on ACAGACAGGTGATGGAGGTAACTCAGGCTATCAT yielded a PBM binding z-score of -0.142. AGAATGAGGTTATTACGATCAGGGAATTGCGGTC was tested, and the PBM binding z-score was 0.66. TCCTGTAGATCAATAGAGGTTAAGAAAGTGCGCT gave a PBM binding z-score of 0.281. Work on ACAGACAGGTGATGAGGGTAACTCAGGCTATCAT yielded a PBM binding z-score of 0.0306. With GCTGCTAGGACAACTGATGGTCAGCTAAAGCTCG the PBM binding z-score was -1.57. ACTAGCAGGCCAAGTTTGGGTCACTCGAACAAAG gave a PBM binding z-score of -0.0393.
